Among the test systems are DDR2; DMPK; DYRK1A; DYRK1B; DYRK2; EGFR.
Common to all, as to details: concentration: 1 μM, replicates: in singlicate; n = 1
A further assay concerns T1, DLK.
T1 construct: gene MAP3K12

For another assay, the system named is T2, DMPK2.
T2 construct: gene CDC42BPG

In a further assay the test system is T3, DRAK1.
T3 construct: gene STK17A

In the next assay the test system is T4, DRAK2.
T4 construct: gene STK17B

Structures are written as SMILES.
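Further: KINOMEscan kinase panel screen.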

`O=C(NCCCN1CCCC1=O)c1cnc(NCc2cc(Cl)ccc2Cl)nc1NC1CCNCC1`: the “%Inh” value in the assay with DDR2 was 0%; in the assay on DLK it was 0%; with DMPK2 it was 0%; in the assay with DMPK, 0%; in the assay with DRAK1 it was 0%; with DRAK2 it was 16%. Also, the “%Inh” value is 0% in the assay on DYRK1A, 0% in the assay on DYRK1B, 0% in the assay on DYRK2 and 20% with EGFR.
Take `Cl.O=S(=O)(c1cccc(F)c1)c1ccc(Nc2ncnc3cc(Br)sc23)cc1Cl` [GSK306886]: the “%Inh” value in the assay with DDR2 was found to be 0%; in the assay on DLK, 0%; in the assay with DMPK2, 15%; in the assay on DMPK, 0%; in the assay on DRAK1 it was 9%; in the assay on DRAK2 it was 0%. Besides, the “%Inh” value was determined as 7% in the assay on DYRK1A, 0% in the assay with DYRK1B, 14% in the assay with DYRK2 and 99.2% in the assay with EGFR.
Turning to `O=C(Nc1n[nH]c2nc(-c3ccco3)c(Br)cc12)c1ccc(CN2CCCC2)cc1.O=C(O)[C@H](O)[C@@H](O)C(=O)O` [SB-742352], the “%Inh” value with DDR2 is reported as 0%; with DLK, 0%; in the assay with DMPK2, 0%; with DMPK, 0%; with DRAK1, 42%; in the assay on DRAK2 it was 20%. Further, the “%Inh” value in the assay on DYRK1A turned out to be 0%; with DYRK1B, 0%; with DYRK2, 14%; with EGFR, 8%.
As for `Cl.c1ccc(Cn2ccc3cc(Nc4ncnc5ccccc45)ccc32)cc1` [GW275568], the “%Inh” value with DDR2 is recorded as 16%; in the assay on DLK, 6%; with DMPK2, 5%; in the assay with DMPK, 0%; with DRAK1 it was 0%; in the assay on DRAK2, 0%. Moreover, the “%Inh” value in the assay with DYRK1A is 4%; in the assay with DYRK1B it was 0%; with DYRK2 it was 9%; with EGFR, 100%.
Take `Cl.Fc1ccccc1COc1ccc(Nc2ncnc3ccc(-c4nnc(C(F)(F)F)o4)cc23)cc1Cl` [GW424170]: the “%Inh” value is on record as 18% with DDR2; 11% with DLK; 11% in the assay on DMPK2; 0% with DMPK; 4% in the assay on DRAK1; 0% in the assay with DRAK2. The “%Inh” value with DYRK1A is given as 4%; with DYRK1B, 0%; in the assay with DYRK2, 11%; in the assay with EGFR it was 99.4%.
As for `Fc1cccc(COc2ccc(Nc3ncnc4nn5ccccc5c34)cc2Cl)c1` [GW689066], the “%Inh” value with DDR2 worked out at 37%; with DLK it was 52%; with DMPK2, 0%; in the assay on DMPK, 0%; in the assay with DRAK1, 87%; in the assay with DRAK2, 0%. Moreover, the “%Inh” value is listed as 8% in the assay on DYRK1A, 0% in the assay on DYRK1B and 0% in the assay with DYRK2.
Consider `Cl.c1ccc(Cn2ncc3cc(Nc4ncnc5ccccc45)ccc32)cc1` [GW273749], for which the “%Inh” value in the assay on DDR2 turned out to be 0%; with DLK it was 12%; with DMPK2, 61%; with DMPK, 0%; in the assay with DRAK1 it was 79%; in the assay on DRAK2 it was 0%. Further, the “%Inh” value in the assay on DYRK1A came out at 16%; in the assay with DYRK1B it was 8%; in the assay with DYRK2, 16%; with EGFR it was 100%.
As to `N#Cc1ccc(Oc2ccc(Nc3ncnc4cc[nH]c34)cc2Cl)cc1`, the “%Inh” value in the assay with DDR2 was determined as 0%; in the assay on DLK, 0%; in the assay with DMPK2, 4%; in the assay with DMPK, 0%; in the assay with DRAK1, 32%; with DRAK2 it was 1%. The “%Inh” value was found to be 1% in the assay with DYRK1A, 15% in the assay on DYRK1B, 0% with DYRK2 and 96.7% with EGFR.
On to `Fc1ccc(-c2ncn(CCCNCc3ccccc3)c2-c2ccncc2)cc1`, for which the “%Inh” value turned out to be 3% in the assay on DDR2; 0% in the assay on DLK; 55% in the assay on DMPK2; 3% with DMPK; 0% with DRAK1; 0% with DRAK2. Besides, the “%Inh” value is 22% with DYRK1A, 22% with DYRK1B, 10% with DYRK2 and 17% in the assay on EGFR.
`CCc1nc(-c2cccc(C)c2)c(-c2ccnc(NC(=O)c3ccccc3)c2)s1`: the “%Inh” value in the assay with DDR2 came out at 1%; in the assay on DLK it was 6%; with DMPK2 it was 8%; in the assay on DMPK, 0%; in the assay on DRAK1, 0%; with DRAK2 it was 0%. Besides, the “%Inh” value is 18% with DYRK1A, 50% in the assay with DYRK1B, 10% in the assay with DYRK2 and 24% in the assay with EGFR.
`CCn1c(-c2ccncc2)nc2cnccc21` [SB-735216]: the “%Inh” value in the assay on DDR2 is 7%; in the assay with DLK, 0%; in the assay with DMPK2 it was 0%; with DMPK, 0%; in the assay on DRAK1, 0%; in the assay with DRAK2 it was 2%. The “%Inh” value is on record as 4% with DYRK1A, 2% in the assay with DYRK1B, 17% with DYRK2 and 0% in the assay with EGFR.
With `CNc1nccc(-c2c(-c3ccc(F)cc3)ncn2C2CCN(C)CC2)n1` [SB-222903], the “%Inh” value is recorded as 58% in the assay on DDR2; 0% in the assay on DLK; 21% in the assay on DMPK2; 1% in the assay on DMPK; 0% with DRAK1; 0% in the assay with DRAK2. Also, the “%Inh” value in the assay on DYRK1A stood at 0%; with DYRK1B, 0%; in the assay on DYRK2, 0%; with EGFR it was 8%.
Regarding `Cn1ccc2ncnc(Oc3ccc(NC(=O)Nc4cccnc4)c(Cl)c3)c21`, the “%Inh” value came out at 90.7% in the assay on DDR2; 0% in the assay on DLK; 0% in the assay with DMPK2; 0% in the assay with DMPK; 8% with DRAK1; 2% with DRAK2. In addition, the “%Inh” value was 0% with DYRK1A, 33% in the assay with DYRK1B, 14% in the assay with DYRK2 and 20% in the assay with EGFR.
As for `Nc1nc(-c2ccc3c(N)n[nH]c3c2)cc(N2CCCCC2)n1` [GSK2228768], the “%Inh” value in the assay with DDR2 stood at 0%; in the assay on DLK it was 0%; in the assay on DMPK2, 0%; with DMPK, 0%; with DRAK1, 93.1%; in the assay on DRAK2, 11%. The “%Inh” value in the assay on DYRK1A is given as 18%; with DYRK1B, 0%; in the assay with DYRK2, 58%; in the assay on EGFR, 3%.
Take `C[C@@H]1CCN(C(=O)CO)C[C@@H]1N(C)c1ncnc2[nH]ccc12`: the “%Inh” value amounted to 0% in the assay with DDR2; 0% with DLK; 0% in the assay with DMPK2; 8% in the assay with DMPK; 3% in the assay on DRAK1; 13% in the assay on DRAK2. For the same compound, the “%Inh” value came to 0% in the assay with DYRK1A, 0% in the assay with DYRK1B, 0% with DYRK2 and 1% in the assay with EGFR.
For the compound `COc1ccc(NC(=O)c2ccc(-c3cc(-c4nnc(C)o4)ccc3C)cc2)cc1` [GW595885], the “%Inh” value is given as 9% in the assay on DDR2; 18% with DLK; 0% in the assay with DMPK2; 0% with DMPK; 0% in the assay with DRAK1; 0% in the assay with DRAK2. Also, the “%Inh” value is 20% with DYRK1A, 0% in the assay with DYRK1B, 4% in the assay with DYRK2 and 14% in the assay on EGFR.
For `NC(=O)c1sc(-n2cnc3ccccc32)cc1OCc1ccccc1F` [GSK1024306], the “%Inh” value in the assay with DDR2 was 25%; in the assay with DLK, 38%; with DMPK2, 0%; with DMPK, 0%; with DRAK1, 4%; with DRAK2 it was 0%. In addition, the “%Inh” value came out at 4% in the assay on DYRK1A, 0% in the assay on DYRK1B, 17% in the assay with DYRK2 and 84% in the assay on EGFR.
As for `FC(F)(F)c1ccc(-c2cc(-c3c[nH]nc3-c3ccccn3)ccn2)cc1` [GW599550], the “%Inh” value in the assay on DDR2 stood at 17%; with DLK, 41%; in the assay with DMPK2, 0%; in the assay with DMPK, 4%; with DRAK1, 10%; in the assay on DRAK2, 0%. Moreover, the “%Inh” value is 10% in the assay with DYRK1A, 23% with DYRK1B, 0% with DYRK2 and 18% in the assay with EGFR.

Values taken from publication PMC5540273 (PLoS ONE, 2017).
